# Screens from PubChem BioAssay.
# The list is not random: actives were taken first. Their share in the collection is about 6.2%.
# KB-V1 cytotox: kills drug-selected multidrug resistant KB-V1 cells; KB-V1 MDR cells viability, CellTiter-Glo, 72 h; Potency, µM (doses to about 46.1 µM), actives largely listed as cytotoxic; 3.4% of 400,000 active; AID 1347076; note: % is set by controls: 0 for no effect and ±100 for the full control effect; nearly all actives have a fitted effect of over 60% in size
#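 KB-V1, DMEM (no phenol red) + 10% FBS; cpd pin-transferred, titration series; 72 h, 37 degrees C; CellTiter-Glo, luminescence. Data normalized, curve-fit.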
# ATXN2 expr inh: inhibitors of ATXN2 expression; HEK-293 ATXN2-luciferase reporter, luminescence, 24 h; Potency, µM (top dose mostly 57 µM), for the others: at the top dose activity change, negative = inhibition, usual class: inhibitors; 0.72% of 360,000 active; note: % is set by controls: 0 for no effect and ±100 for the full control effect; nearly all actives have a fitted effect of over 55% in size
#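 ATXN2-luciferase reporter cells (luciferase flanked by upstream and downstream ATXN2 gene portions) were treated 24 h at 37 °C with compounds at up to 57 uM. SteadyGlo luminescence gave expression; GF-AFC fluorescence gave viability.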
# KB-3-1 cytotox: kills parental KB-3-1 adenocarcinoma cells. KB-3-1 viability, CellTiter-Glo ATP luminescence, 72 h. Potency, µM (top dose mostly 46.1 µM), usual class: cytotoxic. 1.4% of 400,000 active. AID 1347075; note: % is set by controls: 0 for no effect and ±100 for the full control effect; nearly all actives have a fitted effect of over 60% in size
#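 KB-3-1 cells, DMEM (no phenol red) + 10% FBS; compound by pin transfer, 72 h, 37 °C. Readout: CellTiter-Glo luminescence after 10 min. Data normalized, curve-fitted.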
# HT1080NT lethal: kills 2HG-producing HT-1080-NT fibrosarcoma cells; HT-1080-NT fibrosarcoma viability, CellTiter-Glo ATP luminescence, 48 h; Potency, µM (titrated, usually from 46.1 µM), without a hit: top-dose activity, negative = less viability, most hits filed as cytotoxic; 1.6% of 360,000 active;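 note: NT is the 2HG producing partner of a matched IDH1 knockdown line; 0% = DMSO-treated cells and -100% = media-only wells without cells; nearly all actives have a fitted effect of over 55% in size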
#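 Viability of the 2HG-overproducing fibrosarcoma line after 48 hours of compound exposure at 37 degrees C was determined by luminescence with CellTiter-Glo, and concentration-effect curves were then fitted and categorized.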
# HT1080 IDH1KD tx: HT-1080 IDH1 knockdown cell toxicity (counter line); 2% of 360,000 active; HT-1080 IDH1 knockdown viability, ATP luminescence, 48 h; Potency, µM (top dose mostly 46.1 µM), for inactives: at the top dose activity, negative = toxicity, most hits filed as cytotoxic; AID 686971;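 note: 0% = DMSO wells and -100% = cell-free medium wells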
#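 HT-1080-IDH1KD cells (IDH1 knocked down), 750/well in RPMI with 5% FBS, treated with compound 48 h at 37 degrees C. Viability by CellTiter-Glo luminescence, normalised to DMSO and no-cell wells; concentration-response curves classed.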
# ATXN viability: viability counter-screen for ATXN expression inhibitors; 0.49% of 400,000 active; AID 651635; S2 cells (HEK-293 line with an ATXN2-luciferase reporter) viability, CellTiter-Fluor protease fluorescence, 24 h; Potency, µM (doses to about 56.7 µM), usual class: cytotoxic; note: nearly all actives have a fitted effect of over 40% in size
# * = called active by the depositor; i = inactive; ? = inconclusive; . = no result shown; ! = a repeat was not active. Calls come from the whole dose curve; as a rule, active = well fitted curve in the direction sought with a large enough effect; inconclusive = small, poorly fitted or top-dose-only effect, or another doubt; inactive = no such curve, though single readings can be large; an effect the other way counts as inactive or inconclusive. Potency is the fitted concentration of half-maximal effect.
SMILES,KB-V1 cytotox,ATXN2 expr inh,KB-3-1 cytotox,HT1080NT lethal,HT1080 IDH1KD tx,ATXN viability
CCc1noc(C)c1C(=O)Nc1nc(-c2ccc(OC)c(OC)c2)cs1,10.3µM*,?,i,-10.9%,-9.9%,?
O=C(NCCc1ccc2c(c1)OCCO2)c1cc(F)cc(F)c1,11.6µM*,5.9%,?,-23.4%,-19.1%,i
CCN(CC)CCNC(Cc1ccccc1)c1cccc(OC)c1 (centres undefined),23.1µM*,6.7%,i,-8.7%,-5.6%,i
CNc1ccc(/C=C/C(=O)c2cccc3ccccc23)cc1[N+](=O)[O-],14.6µM*,?,?,14.7%,1.4%,?
COc1ccc(C(=O)Nc2cccc3c2CCCC3)cc1,i,-12.6%,23.1µM*,?,?,?
O=C1C2=C(NC(=S)NC2c2ccc(Cl)cc2)NC(c2ccc(Cl)cc2)N1c1ccc(Cl)cc1 (centres undefined),?,?,16.4µM*,?,?,?
Cc1cc(C)cc(NC(=O)C(c2ccccc2)N2CCN(CC(=O)NC3CC3)CC2)c1 (centres undefined),16.4µM*,-0.5%,i,-7.3%,-3.0%,i
CCC1CCCCN1S(=O)(=O)c1ccc(NC(=O)c2cccnc2)cc1 (centres undefined),i,-4.5%,i,-1.9%,-7.0%,i
CCc1ccc(C2CC(=O)c3c([nH]c(C(=O)OC4CCCCCC4)c3C)C2)cc1 (centres undefined),i,11.8%,?,.,.,i
COc1ccc(C(=O)C=Cc2ccc3c(c2)OCO3)cc1OC,?,.,?,-15.0%,-14.2%,?
OC(c1ccccc1)c1nc(-c2cncnc2)cs1 (centres undefined),i,5.4%,i,13.5%,2.0%,i
O=C1C(Cl)=C(NCCN2CCCCC2)C(=O)c2ccccc21,?,14.1µM*,?,14.6µM*,23.1µM*,20µM*
OCCNc1nc(C2CC2)nc2c1nnn2Cc1ccccc1Cl,6.51µM*,-4.8%,i,-11.2%,?,i
CCN(CC(=O)Nc1ccccc1OC)C(=O)CSCC(=O)Nc1ccc(OC)cc1,?,-6.1%,i,18.4µM*,?,i
Cc1nn(-c2ccccc2)c(-c2ccccc2[N+](=O)[O-])c1CC#N,i,8.8%,i,-0.4%,-2.8%,i
CC1=Nc2cc(C(=O)NC3CCCC3)ccc2Sc2ccc(Cl)cc21,3.66µM*,-27.6%,3.26µM*,.,.,?
CC(C(=O)NCc1ccccc1F)n1ccc2cc(S(=O)(=O)N3CCCC3)ccc21 (centres undefined),i,-17.6%,i,.,.,?
CC1=C(C(=O)N2CCCCCC2)CC(CC(=O)NCCN2CCOCC2)C(=O)N1CCCN1CCCC1=O (centres undefined),?,.,.,2.4%,1.9%,.
Cc1nn(C)cc1C(C(=O)NC1CCCCC1)N(C(=O)Cc1cccs1)c1ccc(F)cc1 (centres undefined),i,-3.5%,i,2.6%,21.3%,i
COC(=O)/C=C\C(C#N)(C#N)N=Cc1ccc(OC)cc1,i,?,?,?,5.8µM*,?
C=CCOc1ccc(/C=N/N2C(=O)C(CC(=O)Nc3ccc(F)cc3F)SC2=NC)cc1 (centres undefined),?,-30.0%,?,14.6µM*,?,?
CCCc1[nH]nc2c1C(c1ccsc1)C(C#N)=C(N)O2 (centres undefined),i,.,i,?,20.6µM*,i
CCSc1ncc(Cl)c(C(=O)N2CCN(c3ccccc3OC)CC2)n1,3.66µM*,-13.4%,6.51µM*,.,.,?
CCCCN(CCC#N)c1ccc(/C=C/c2ccnc3ccccc23)cc1,18.4µM*,.,?,.,.,.
CC(C)(C)NC(=S)NNC(=O)c1cccc(Br)c1,16.4µM*,.,?,4.7%,-1.1%,i
O=C(NCCN1CCC(n2c(=O)[nH]c3ccccc32)CC1)c1ccc(Cl)cc1Cl,?,-38.8%,i,?,?,i
O=C(NC(c1ccc(F)cc1)c1ccc2ccccc2n1)C1CCN(CCOc2ccc(F)cc2)CC1 (centres undefined),18.4µM*,28.2µM*,?,?,9.2µM*,15.8µM*
O=C(c1ccc(Cl)c(Cl)c1)N1CCC(=O)N(C(COCc2cccc(Cl)c2)Cc2ccccc2)CC1 (centres undefined),i,?,i,?,?,?
